Data as given in PubChem BioAssay AID1963822 (ICCB-Longwood Screening Facility, Harvard Medical School, 2024).
The whole screen tested about 55,000 compounds, of which about 90 (0.2%) were called active. How the calls were made is not given here. The sample as a whole holds a higher share of actives than the screen did.

Experiment: growth inhibitors of anaerobic choline-fed gram-negatives, minimal medium, absorbance (AID 1963822)
Settings: Gram-negative bacterium anaerobic choline minimal medium
[1] = measured here: choline growth z-score, timepoint 1, stronger effect = lower value

Row | SMILES | z-score (stronger effect = lower value) | z-score [1]
1 | CN(C)CCCNC(=O)c1sc2ncccc2c1-n1cccc1 | -0.76 (inactive) | -0.95
2 | CCSc1nc2ccc(NS(=O)(=O)Cc3cc(C)ccc3C)cc2s1 | 1.35 (inactive) | 0.62
3 | COC(=O)CSc1nc2cc(-c3ccccc3)sc2c(=O)n1C | 0.31 (inactive) | 0.31
4 | O=C(Cn1c(=O)c(=O)n(Cc2ccncc2)c2ncccc21)NCCN1CCCCC1 | 1.65 (inactive) | 0.64
5 | O=C(CSc1ccccc1)N1CCN(Cc2cc(=O)n3nc(-c4ccccc4F)sc3n2)CC1 | 0.75 (inactive) | 0.13
6 | O=S(=O)(c1ccccc1)c1ccc(N2CCN(c3ccccc3)CC2)nn1 | -0.18 (inactive) | -1.06
7 | COc1ccc2nc(-n3nc(C)c4c3NC(=O)CC4c3ccsc3)sc2c1 (stereo not drawn) | -2.13 (active) | -0.51
8 | CCOc1ccc(NC(=O)Nc2ccc(-c3cc4cc(Cl)ccc4[nH]3)cc2)cc1 | -0.97 (inactive) | -1.43
9 | COc1ccc(CN2CCCC2c2cc(C)on2)cc1CN1CCOCC1 (stereo not drawn) | -1.52 (inactive) | -0.66
10 | Cc1ccc(C(C)C)c(OC(C)C(=O)Nc2onc3c2CCCC3)c1 (stereo not drawn) | -0.74 (inactive) | -0.51
11 | CCC(Sc1nnc(-c2ccccc2NC(C)=O)c(=O)[nH]1)C(=O)Nc1c(C)cc(C)cc1C (stereo not drawn) | 0.57 (inactive) | -0.51
12 | Cc1nc(-c2csc(S(=O)(=O)NCc3ccccc3Cl)c2)sc1C | -0.96 (inactive) | -0.18
13 | CN1CCN(S(=O)(=O)c2ccc3c(c2)C(C)(C)CN3CC(=O)N2CCCC2)CC1 | 1.07 (inactive) | 0.91
14 | Cc1[nH]nc2c1C(C(=O)c1cccc(Cl)c1)CC(=O)N2 (stereo not drawn) | 0.36 (inactive) | 0.1
15 | CC(C)c1ccc(N2C(=O)c3cc4ccsc4n3CC2(C)C(=O)NC2CCCC2)cc1 (stereo not drawn) | 0.43 (inactive) | 0.35
16 | O=C(Nc1ccc(F)cc1)c1ccccn1 | -3.6 (inactive) | -3.98
17 | CS(=O)(=O)NC1CCN(C(=O)C2CCCC2)C1 (stereo not drawn) | 0.08 (inactive) | 0.92
18 | Cc1ccc2c(Cl)c(C(=O)Nc3onc4c3CCCC4)sc2c1 | 0.44 (inactive) | 0.27
19 | Clc1ccc(C(CNc2nn3cnnc3c3ccccc23)N2CCCCC2)cc1 (stereo not drawn) | -0.12 (inactive) | -0.1
20 | CCOc1ccc(S(=O)(=O)NC(C)C)cc1-c1nc(C)no1 | 0.37 (inactive) | -1.19
21 | Cc1csc2ncc(C(=O)N3CCCCCC3)c(=O)n12 | -0.29 (inactive) | -0.07
22 | Cn1c(=O)n(-c2ccc(F)cc2)c2nc(-c3cccc(F)c3)nc(C(N)=O)c21 | -0.47 (inactive) | 0.68
23 | O=S(=O)(c1ccc2c(c1)-c1oncc1CO2)N1CCN(C(c2ccccc2)c2ccccc2)CC1 | 0 (inactive) | -0.77
24 | CC(=O)Nc1ccc(N(C)CCCc2c(C)nn(C)c2C)c(C(=O)O)c1 | 0.96 (inactive) | 0.43
25 | Cc1noc2c1C(c1ccc(Cl)cc1)C1=C(CC(c3ccc(O)cc3)CC1=O)N2 (stereo not drawn) | -1.06 (inactive) | 0.58
26 | COCc1cc(C)nc2sc3c(c12)NC(C)N(c1ccc(C)cc1)C3=O (stereo not drawn) | -0.14 (inactive) | -1.91
27 | COc1cc(OC)cc(C(=O)Nc2nc(CC(=O)Nc3ccc(OC)c(OC)c3)cs2)c1 | -0.43 (inactive) | -0.34

Row | SMILES | z-score (stronger effect = lower value) | z-score [1]
28 | CCOc1ccc(N(Cc2nc3nc(C)cc(C)n3n2)C(=O)CC(C)C)cc1 | -0.89 (inactive) | -1.11
29 | O=C(CSCc1nc2cccnc2n1C1CCCCC1)NCc1cccc(F)c1 | 0.62 (inactive) | 1.42
30 | O=C(Cn1cccc1-c1nc(-c2ccc(Cl)cc2)cs1)NCc1ccc2c(c1)OCO2 | 0.32 (inactive) | -0.44
31 | Cc1ccc(N2CC(c3nc(-c4ccc(N5CCCC5)cc4)no3)CC2=O)cc1C (stereo not drawn) | 0.33 (inactive) | 0.93
32 | O=C(CN1C(=O)CSc2ccc(S(=O)(=O)N3CCCC3)cc21)Nc1cccnc1 | 0.64 (inactive) | 0.19
33 | CCc1ccc(NS(=O)(=O)c2cc(-c3nc(C(C)C)cs3)cs2)cc1 | -0.41 (inactive) | 0.54
34 | CC(C)(C)c1ccc(S(=O)(=O)NCc2nc(N)n(S(=O)(=O)c3ccc(C(C)(C)C)cc3)n2)cc1 | -0.11 (inactive) | 0.06
35 | O=C(CN(Cc1ccccc1)S(=O)(=O)c1ccc(Br)cc1)N1CCN(c2ccc(F)cc2)CC1 | 0.95 (inactive) | 0.76
36 | COc1ccc2cc3c(nc2c1)N(C(=O)c1ccc(OC)c(OC)c1)CC3 | 0.77 (inactive) | 0.04
37 | COc1ccc(-c2nc(SCC(=O)Oc3ccc(C)cc3C)n3[nH]c(=O)cc3n2)cc1 | -0.54 (inactive) | -0.44
38 | O=C(COc1ccccc1)Nc1noc(-c2ccccc2)n1 | -2.24 (inactive) | -0.92
39 | Cc1nc(-c2ccc(C)c(S(=O)(=O)N3CCC(C(=O)N4CCN(c5ccc(F)cc5)CC4)CC3)c2)no1 | 0.78 (inactive) | 0.51
40 | COc1cccc(-n2ccnc2SCc2nc(-c3ccccc3)no2)c1 | 0.5 (inactive) | 0.33
41 | CCN1C(=O)c2ccccc2Sc2cc(-c3noc(-c4ccc5c(c4)OCO5)n3)ccc21 | 0.5 (inactive) | 0.22
42 | Cc1nn(CC(=O)NCCc2c[nH]c3ccccc23)c(=O)c2noc(C)c12 | -1.18 (inactive) | -0.02
43 | CN(C)C(=O)CN1C(=O)COc2ccc(C(=O)NCc3ccc4c(c3)OCO4)cc21 | 0.4 (inactive) | 0.23
44 | CCCN(C)S(=O)(=O)c1c(C)[nH]c(-c2nnc(C3CCC3)o2)c1C | 0.79 (inactive) | 0.59
45 | COc1ccc(C2CC(c3c(O)n(C)c(=O)n(C)c3=O)=NN2)cc1 (stereo not drawn) | 0.56 (inactive) | 0.56
46 | CCc1nc(-c2ccc(C(=O)NCC(=O)Nc3ccc(Cl)cc3)cc2)no1 | -0.03 (inactive) | -0.94
47 | CC(=O)N1CCc2cc(N3CC(C(=O)N4CCC5(CC4)OCCO5)CC3=O)ccc21 (stereo not drawn) | -1.2 (inactive) | -0.84
48 | CN(C)C(=O)c1cc2c(s1)CCC(C(=O)N(C)C)C2 (stereo not drawn) | 0.34 (inactive) | 0.33
49 | CCOC(=O)CC1=CC(SCC(=O)c2cc(C)ccc2C)=Nc2ccccc2N1 | 0.16 (inactive) | 0.19
50 | Cc1ccccc1C1CC(=O)c2cnc3c(-c4ccc(F)cc4)c(C)nn3c2C1 (stereo not drawn) | 0.81 (inactive) | 0.27
51 | CCCN(CCC)CCNc1cc(C)nc2c(-c3ccccc3OC)c(C)nn12 | 1.1 (inactive) | -0.02
52 | O=c1c(S(=O)(=O)c2ccc(F)c(Cl)c2)c[nH]c2c(F)cc(Cl)cc12 | -1.66 (inactive) | -1.06
53 | COc1ccccc1N1CCN(c2ccc(=O)n(CC(=O)NCc3ccccn3)n2)CC1 | -0.67 (inactive) | -0.7
54 | COc1ccc(Cn2c(CCC(=O)Nc3cccc(C)c3C)nc3cccnc32)cc1 | 0.59 (inactive) | 0.56

Row | SMILES | z-score (stronger effect = lower value) | z-score [1]
55 | CCOC(=O)c1cnn(CCOC(=O)COC)c1NC(=O)COC | 0.06 (inactive) | 0.2
56 | CCC1(CC)Cc2ccccc2-c2[nH]c(=O)n(CC3=CCCO3)c(=O)c21 | 0.12 (inactive) | -1.14
57 | CC(=O)N1CCCN(S(C)(=O)=O)CC1 | 0.45 (inactive) | 1.28
58 | O=C(NCCCN1CCCCC1)c1cc2n(n1)CCCN(Cc1ccc(F)cc1)C2=O | 0.15 (inactive) | -0.23
59 | CN(CCc1noc(-c2ccccc2Cl)n1)S(=O)(=O)c1cccc2nsnc12 | 0.03 (inactive) | -1.43
60 | Cc1ccc(F)c(NS(=O)(=O)c2cc(-c3nc(C(C)(C)C)cs3)cs2)c1 | 0.79 (inactive) | 0.58
61 | Cc1noc(-c2cccnc2N2CCN(C(c3ccccc3)c3ccccc3)CC2)n1 | 0.85 (inactive) | 0.28
62 | Cc1nc(-c2cc(S(=O)(=O)N3CCN(c4ccccc4F)CC3)c(C)s2)cs1 | 1.43 (inactive) | 0.83
63 | O=C(NC1CC1)c1snc(-c2ccccn2)c1NC(=O)C1CC1 | 0.58 (inactive) | 1.01
64 | O=C(NCCN1CCOCC1)C1CCN(c2cncnc2N2CCCCC2)CC1 | 0.71 (inactive) | 0.79
65 | O=S(=O)(Cc1ccccc1)N1CCCC1c1ccc(Cl)cc1 (stereo not drawn) | -0.27 (inactive) | -0.13
66 | COc1ccccc1CNc1ncc2nc(-c3ccccc3)oc2n1 | -0.72 (inactive) | -0.32
67 | CN1CCN(CCNC(=O)c2cnc3sc4c(n3c2=O)CCC4)CC1 | -0.87 (inactive) | -0.3
68 | O=C(NCCC1=CCCCC1)C1CCN(c2cc(-c3cccc(F)c3)ncn2)CC1 | 1.01 (inactive) | 0.77
69 | CCCC(=O)Nc1cccc(OCc2cc(=O)n3ccccc3n2)c1 | 0.39 (inactive) | 0.6
70 | Cc1ccc2c(c1)OCC(=O)N2CC(=O)O | -1.28 (inactive) | -1.54
71 | O=C(c1cc2cc(Cl)ccc2[nH]1)N1CCCN(c2ccc(=O)n(-c3ccccc3)n2)CC1 | -1.08 (inactive) | -1.54
72 | CCN1CCN(C(=O)C2CCCN(S(=O)(=O)c3cc(-c4noc(C5CC5)n4)sc3C)C2)CC1 (stereo not drawn) | 0.63 (inactive) | 0.78
73 | O=C(Nc1ccccc1F)C1CC(=O)N(CCc2c[nH]c3ccc(F)cc23)C1 (stereo not drawn) | -0.07 (inactive) | 0.17
74 | COC(=O)Cn1nc2c(-c3nc(-c4ccc(Cl)cc4)no3)cccn2c1=O | -0.55 (inactive) | -1.3
75 | COc1ccc(-n2nnc3c(N4CCN(C(=O)CC5CCCC5)CC4)ncnc32)cc1 | -0.34 (inactive) | 0.31
76 | O=C(O)c1c[nH]c2ccc(S(=O)(=O)NC3CCCCNC3=O)cc2c1=O (stereo not drawn) | 1.32 (inactive) | 1.13
77 | CCC(=O)Nc1cccc(-c2noc(C3CCCN(C(=O)c4ccc(F)cc4)C3)n2)c1 (stereo not drawn) | 0.07 (inactive) | -0.16
78 | COc1ccc2nc(-n3nc(C)c4c3NC(=O)CC4c3ccc4c(c3)OCO4)sc2c1 (stereo not drawn) | 1.23 (inactive) | 1.32
79 | O=C(O)c1cc(N2CCN(c3ccc(Cl)cc3)CC2)ccc1NC(=O)C1CCC1 | 0.22 (inactive) | 0.14
